# “And” between values parts separate entries of the source, which are not always exact repeats. Equal values may be shown once. Results filed as inconclusive are left out. The source made the active and inactive calls. Calls follow the shape of the dose curve; as a rule, active = well fitted cell-killing curve with a large enough effect; inconclusive = small, poorly fitted or top-dose-only effect; inactive = no such curve, though single readings can be large or run the other way.
# Assay: qHTS of pediatric cancer cell lines to identify multiple opportunities for drug repurposing: Primary screen for A673 cells (AID 1347092); also: nearly all actives have a fitted effect of over 45% in size
# Conditions: A673 Ewing sarcoma viability, CellTiter-Glo ATP luminescence, 48 h; series mostly up to 46 µM; activity change, negative = cytotoxic: at the top concentration
# Text: Drug repurposing or repositioning has been offered as a strategy for drug development in oncology programs. This approach has special potential for childhood cancers and other rare or orphan diseases, where the expected return on new drug development has been a disincentive to pharmaceuticals. […] In this project we exploit the poly-pharmacology of drugs to discover new indications via phenotypic screening of a panel of 19 well-characterized cell lines derived from solid tumors seen in children and adolescents. The goal is to identify approved drugs with previously unrecognized anticancer properties that has the potential to reveal new mechanisms and biological processes involved in carcinogenesis or drug resistance. We employed a titration-based paradigm (quantitative high-throughput screening or qHTS), where all compounds were tested at multiple concentrations for their effect on cell viability. Concentration-response curves (CRCs) were derived directly from the primary screen, and both potency and efficacy values were used to identify compounds with robust bioactivity profiles. We screened the NIH Chemical Genomics Center (NCGC) Pharmaceutical Collection (NPC) and Mechanism Interrogation Plate (MIPE) small molecule collections of approved and investigational compounds against these cell lines; and measured metabolically active cells after 48 hours of compound treatment as a proxy for cell viability. […] Assay Submitter: Nathalia J. Martinez, National Center for Advancing Translational Sciences, National Institutes of Health, Rockville, MD, USA; email: natalia.martinez@nih.gov. Shen, M et al. Quantitative high-throughput phenotypic screening of pediatric cancer cell lines identifies multiple opportunities for drug repurposing. Oncotarget 2017 Dec 19;9(4):4758-4772. PMID 29435139.
# The cells were obtained from University of North Carolina (UNC), Pediatric Preclinical Testing Program (PPT), and Coriell Institute (CI). qHTS cell viability assay: Cells were assayed in growth media at a density of 500-1,000 cells/well. Five microliters of cells were dispensed into 1,536-well, white, solid-bottom, TC-treated plates (Greiner Bio One) using a multidrop dispenser and incubated at 37 degrees C, 5% CO2, under a humidified atmosphere for 5 hours. Twenty-three nanoliters of compounds and controls (neutral control DMSO or positive control bortezomib at final concentration of 2.3 uM) were subsequently transferred by Kalypsys pintool. For primary screens, the MIPE collection was tested at 11-point dilutions (final concentrations range from 0.78 nM to 46 µM) and the NPC collection at 8-point dilutions (final concentrations range from 0.59 nM to 46 µM). Compounds tested in follow-up screens were assayed at 11-point dilutions. Cells were incubated for 48 hours, followed by addition of 3 uL of CellTiter-Glo (Promega). After a 15min incubation at room temperature, samples were analyzed for luminescence intensity using a ViewLux High-throughput CCD imager equipped with clear filters.
# % is scaled to controls: 0 for no effect and ±100 for the full control effect; potency is read from the fitted curve at half-maximal effect.
SMILES,"activity change, negative = cytotoxic",Potency
CCN(CC)CCOC(=O)c1ccc(N)cc1,0.487% (inactive),–
Cc1c(NC(=O)c2ccc(C(C)(C)C)cc2)cccc1-c1cn(C)c(=O)c(Nc2ccc(C(=O)N3CCOCC3)cc2)n1,–,9.35 µM (active)
CO[C@H]1C[C@@H]2CC[C@@H](C)[C@@](O)(O2)C(=O)C(=O)N2CCCC[C@@H]2C(=O)O[C@H]([C@H](C)C[C@@H]2CC[C@H](OCCO)[C@H](OC)C2)CC(=O)[C@H](C)C=C(C)[C@@H](O)[C@@H](OC)C(=O)[C@H](C)C[C@H](C)C=CC=CC=C1C,–,11.8 µM (active)
COCCOc1nc(-c2ccc(Cl)c(Cl)c2)n(-c2ccc(NC(=O)CCl)cc2)n1,–,4.69 µM (active)
CC[C@]1(O)C[C@@H]2CN(CCc3c([nH]c4ccccc34)[C@@](C(=O)OC)(c3cc4c(cc3OC)N(C)[C@H]3[C@@](O)(C(=O)OC)[C@H](OC(C)=O)[C@]5(CC)C=CCN6CC[C@]43[C@@H]65)C2)C1,–,21.1 nM (active) and 133 nM (active)
CCCCC1C(=O)N(c2ccccc2)N(c2ccccc2)C1=O,-15.6% (inactive),–
CC(C)(C)NC(=O)Nc1cccc(Nc2ncc(F)c(NC(C)(C)CO)n2)c1,–,18.7 µM (active)
O=C(NCc1ccncc1)C12C[C@H]3C[C@@H](C1)CC(c1ccc(Cl)cc1)(C3)C2,–,7.43 µM (active)
O=c1cc(-c2ccc(O)cc2)oc2cc(O)cc(O)c12,–,1.18 µM (active)
COc1ccc2cccc(CCNC(C)=O)c2c1,-12.4% (inactive),–
COc1cc(N2CCC(N3CCN(C)CC3)CC2)ccc1Nc1ncnc(Nc2ccccc2S(=O)(=O)C(C)C)n1,–,9.35 µM (active)
CC(=NNC(=S)N1CCC1)c1ccccn1,–,0.0037 µM (active)
OC[C@@H](O)[C@H](O)[C@H](O)[C@@H](O)CO,–,inactive
O=C(NCc1ccccc1)c1csc(Nc2ccncn2)n1,–,23.5 µM (active)
O=c1c(O)c(-c2ccc(O)cc2)oc2cc(O)cc(O)c12,–,14.8 µM (active)
COc1cc2ncnc(-n3nc(-c4ccccn4)nc3N)c2cc1OC,–,3.72 µM (active)
CC(C)(C)COc1ccc(-n2cc(C(=O)O)cn2)cc1C#N,5.4% (inactive),–
O=c1c(-c2ccc(O)cc2)coc2cc(O)ccc12,-19.9% (inactive),–
Nc1ncnc2ccccc12,–,23.5 µM (active)
CC1(C)CCC[C@@]2(C)[C@@H]1CC[C@@]1(C)OC(=O)C[C@H]21,-4.26% (inactive),–

SMILES,"activity change, negative = cytotoxic",Potency
CO[C@H]1C[C@@H]2CC[C@@H](C)[C@@](O)(O2)C(=O)C(=O)N2CCCC[C@@H]2C(=O)O[C@H]([C@H](C)C[C@@H]2CC[C@H](OP(C)(C)=O)[C@H](OC)C2)CC(=O)[C@H](C)C=C(C)[C@@H](O)[C@@H](OC)C(=O)[C@H](C)C[C@H](C)C=CC=CC=C1C,-40.6% (inactive),–
CCCCCNC(=O)N1CCC(CN(Cc2ccc(Cl)cc2)Cc2ccc([N+](=O)[O-])s2)C1 (stereo not given),–,23.5 µM (active)
CN[C@@H](C)C(=O)N[C@H]1CN(C(=O)CC(C)C)CC[C@H]2CC[C@@H](C(=O)NC(c3ccccc3)c3ccccc3)N2C1=O,–,0.0074 µM (active)
O=C(CCN1CCN(C(=O)OCc2cc(Cl)cc(Cl)c2)CC1)c1ccc2[nH]c(=O)oc2c1,-25.9% (inactive),–
CC(=O)N[C@@H](CS)C(=O)O,0.171% (inactive),–
CC=CC(=O)N(CC)c1ccccc1C,-12.7% (inactive),–
COc1ccc(-c2coc3cc(O)ccc3c2=O)cc1,-2.94% (inactive),–
CC1(C)Cc2c(sc(NC(=S)NC(=O)c3ccccc3)c2C(=O)O)CO1,–,23.5 µM (active)
COC(=O)C1=CO[C@@H](O)[C@@H]2C(CO)=CC[C@@H]12,11.6% (inactive),–
CC1(C)CCC2=C(O1)c1ccccc1C(=O)C2=O,–,23.5 µM (active)
Cc1ccc(F)c(NC(=O)Nc2ccc(-c3cccc4[nH]nc(N)c34)cc2)c1,–,14.8 µM (active)
O=C(CCCCCCC(=O)Nc1ccccc1)NO,–,3.35 µM (active) and 4.69 µM (active)
O=C(O)c1cc(O)c2c(c1)C(=O)c1cccc(O)c1C2=O,-15.4% [at 92.7 µM] (inactive),–
CO[C@H]1C[C@@H]2CC[C@@H](C)[C@@](O)(O2)C(=O)C(=O)N2CCCC[C@@H]2C(=O)O[C@H]([C@@H](C)C[C@@H]2CC[C@H](O)[C@H](OC)C2)CC(=O)[C@H](C)C=C(C)[C@@H](O)[C@@H](OC)C(=O)[C@H](C)C[C@H](C)C=CC=CC=C1C,-36.1% (inactive),–
O=C(NC1CCOCC1)c1ccc(-c2cc(-c3cn[nH]c3-c3ccccn3)ccn2)cc1,2.58% (inactive),–
Cn1c(N2CCCCS2(=O)=O)nc(C(=O)NCc2ccc(F)cc2)c(O)c1=O,-11.4% (inactive),–
O=C(CCc1ccc(O)cc1)c1c(O)cc(O)cc1O[C@@H]1O[C@H](CO)[C@H](O)[C@H](O)[C@H]1O,-22.8% (inactive),–
CCOC1OC(=O)C[C@H]1NC(=O)[C@@H]1CCCN1C(=O)[C@@H](NC(=O)c1ccc(N)c(Cl)c1)C(C)(C)C (stereo not given in full),–,0.118 µM (active)
CN(C)CCC=C1c2ccccc2COc2ccc(CC(=O)O)cc21,–,18.7 µM (active)
Cc1ccc(Nc2cc(-c3cccc(N4C(=O)c5ccccc5C4=O)c3)ncn2)cc1NS(C)(=O)=O,–,18.7 µM (active)

# Reference: PubChem BioAssay (NCATS)
